Assay outcomes from PubChem.
ELG1 genotox: qHTS screen for small molecules that induce genotoxicity in human embryonic kidney (HEK293T) cells expressing luciferase-tagged ELG1; HEK293T ELG1-luciferase reporter, luminescence, 16 h; Potency, µM (top dose mostly 46 µM), for the others: at the highest dose activity change, positive = activation, usual class: activators; 330,000 compounds, 1.3% hits; AID 504466, 2011; note: % of control where 0% means no effect; nearly all actives have a fitted effect of over 60% in size
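Step 1: seed 2,000 HEK293T ELG1-luciferase cells per well. Step 2: add compound or DMSO, incubate 16 hr at 37 °C. Step 3: ONE-Glo, 30 min at room temperature, read luminescence.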
FLuc modulator: qHTS profiling assay for firefly luciferase inhibitor/activator using purifed enzyme and Km concentrations of substrates (counterscreen for miR-21 project). Luciferin 4-monooxygenase (Photinus pyralis), P08659. purified FLuc, Km substrates, luminescence inhibition. Potency, µM (titrated, usually from 57.5 µM), for inactives: top-dose activity change, negative = inhibition, usual class: inhibitors. 360,000 compounds, 6.9% hits;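 note: plate controls were vehicle for no effect and reference inhibitor for full effect; nearly all actives have a fitted effect of over 55% in size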
Target sequence (P08659 whole entry, looked up): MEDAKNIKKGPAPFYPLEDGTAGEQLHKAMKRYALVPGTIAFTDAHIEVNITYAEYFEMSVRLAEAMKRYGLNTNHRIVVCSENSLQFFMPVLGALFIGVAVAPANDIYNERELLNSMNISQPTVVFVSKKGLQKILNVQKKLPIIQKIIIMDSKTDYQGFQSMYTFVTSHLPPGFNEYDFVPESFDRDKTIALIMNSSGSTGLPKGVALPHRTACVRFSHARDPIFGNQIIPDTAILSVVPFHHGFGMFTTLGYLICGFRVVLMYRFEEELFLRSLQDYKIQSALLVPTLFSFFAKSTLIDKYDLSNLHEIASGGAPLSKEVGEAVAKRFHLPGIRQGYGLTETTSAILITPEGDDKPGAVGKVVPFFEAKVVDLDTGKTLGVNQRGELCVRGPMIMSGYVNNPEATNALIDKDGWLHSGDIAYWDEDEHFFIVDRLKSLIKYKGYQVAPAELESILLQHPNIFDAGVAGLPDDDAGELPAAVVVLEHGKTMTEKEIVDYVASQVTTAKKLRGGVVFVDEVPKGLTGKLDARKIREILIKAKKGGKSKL
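Biochemical qHTS of compounds, final roughly 60 µM downward over six points, against 10 nM purified firefly luciferase using Km concentrations of substrates (10 uM D-luciferin, 10 uM ATP) in Tris acetate pH 7.5 buffer; luminescence output.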
NPC1 promoter act: qHTS Assay for NPC1 Promoter Activators; 320,000 compounds, 2.4% hits; AID 485313, 2010; Potency, µM (titrated, usually from 9.22 µM), without a hit: at the top dose activation, actives largely listed as activators; Huh7 NPC1 promoter luciferase reporter, 24 h; note: % of control where 0% means no effect; nearly all actives have a fitted effect of over 60% in size
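Stable NPC1-promoter luciferase Huh7 line; cpd (DMSO) 24 h, 37 °C, 5% CO2; Amplite luciferase reagent 10 min RT; luminescence readout. qHTS format.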
Rab9 promoter act: qHTS Assay for Rab9 Promoter Activators; AID 485297, 2010; 320,000 compounds, 2.8% hits; Huh7 Rab9 promoter-luciferase reporter, luminescence, 24 h; Potency, µM (top dose mostly 9.22 µM), inactives show top-dose activation, negative = inhibition, actives largely listed as activators; note: % of control where 0% means no effect; nearly all actives have a fitted effect of over 60% in size
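Measured in stably transfected Huh7 cells bearing a Rab9 promoter–luciferase construct: 24 h compound treatment at 37 °C, followed by luminescence detection.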
ELG1 DNA repair: qHTS screen for small molecules that inhibit ELG1-dependent DNA repair in human embryonic kidney (HEK293T) cells expressing luciferase-tagged ELG1; HEK293T ELG1-luciferase reporter, luminescence, 16 h; DNA damage induced by 5-fluorouridine; Potency, µM (highest dose often 46.1 µM), without a hit: at the top dose activity change, negative = inhibition, most hits filed as inhibitors; 330,000 compounds, 2.3% hits; AID 504467, 2011; note: % is set by controls: 0 for no effect and ±100 for the full control effect; nearly all actives have a fitted effect of over 55% in size
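Quantitative HTS, concentration-response format. 2,000 cells/well co-treated with 5-fluorouridine and compound, 16 hr in 5% CO2 at 37 °C; ONE-Glo luminescence read after 30 min.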
SMN2 splice enh: qHTS Assay for Enhancers of SMN2 Splice Variant Expression. HEK293 SMN2-luciferase splicing reporter, luminescence, 30-36 h. Potency, µM (top dose mostly 46.1 µM), for inactives: at the highest dose activity change, positive = activation, most hits filed as activators. 210,000 compounds, 2.8% hits. AID 1458, 2008; note: % of control where 0% means no effect; nearly all actives have a fitted effect of over 55% in size
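HEK293 cells carry an SMN2 minigene-luciferase reporter in which exon 7 inclusion puts luciferase in frame. Cells were seeded at 2000 cells/well, attached for 10-12 hours, then exposed to compounds for 30-36 hours at 37C before ONE-Glo luminescence.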
* marks the source's active call; other numbers are inactive results; ? = inconclusive; / = no result shown; [ ] = remark or other dose. Rows were chosen to be rich in hits. Some 9.3% of all compounds tested hit in one or more screens of this group. Calls come from the whole dose curve; as a rule, active = well fitted curve in the direction sought with a large enough effect; inconclusive = small, poorly fitted or top-dose-only effect, or another doubt; inactive = no such curve, though single readings can be large; an effect the other way counts as inactive or inconclusive. Potency is the fitted concentration of half-maximal effect.

SMILES | ELG1 genotox | FLuc modulator | NPC1 promoter act | Rab9 promoter act | ELG1 DNA repair | SMN2 splice enh
O=C(N/N=C/c1cccc(OC(=O)c2ccco2)c1)c1ccc(F)cc1 | ? | 3.8µM* | 0% | -4% | ? | 7%
CCOC(=O)NC(=O)/C(C#N)=C\Nc1ccc(Cl)cc1Cl | 16% | 13µM* | -23% | ? | ? | -8%
COc1ccc(-n2ncc3c(NCCN4CCOCC4)ncnc32)cc1 | 15µM* | 15µM* | 28% | ? | ? | -8%
CCN(CC)S(=O)(=O)c1ccc(OC)c(NC(=O)CSCc2c(C)noc2C)c1 | 3% | / | / | / | -24% | /
O=C(CSc1nnc2n(C3CCCC3)c(=O)c3ccccc3n12)N1CCCCCC1 | -18% | -2% | -3% | 1% | ? | ?
COc1ccc(C(=O)Nc2nc3ccccc3[nH]2)cc1S(=O)(=O)N1CCCC1 | 3% | ? | 3% | -2% | -1% | 18%
O=C(CCCOc1ccc(Cl)cc1Cl)Nc1ccccc1C(=O)O | 17% | 8.5µM* | 2.5µM* | 3.5µM* | ? | /
CCOC(=O)CC1CCCCN1C(=O)c1ccc2oc(CCc3ccccc3)nc2c1 (stereo not given) | 2% | ? | 5% | 17% | 25% | /
N#Cc1ccc(C(=O)N2CCN(S(=O)(=O)c3ccc(Cl)s3)CC2)cc1 | -6% | 1% | 5% | 1% | -4% | /
CN(CC(=O)Nc1ccc(Cl)c(C(F)(F)F)c1)C(=O)c1ccc(OCC2CCCO2)cc1 (stereo not given) | -2% | -9% | -7% | -10% | -16% | /
COc1ccc(C(=O)Oc2ccc(C(=S)N3CCOCC3)cc2)cc1 | 0% | 21µM* | -3% | -4% | -3% | /
CCc1nnc(NC(=O)c2ccc(OC)cc2)s1 | -9% | 4.8µM* | 0.71µM* | 0.32µM* | ? | 3.2µM*
C/C(=N\NC(=O)c1nnn(-c2nonc2N)c1CN1CCCCC1)c1ccccc1O | 2% | 0% | -6% | 0% | 18µM* | /
CCOC(=O)c1ccc(-c2ccc(/C=N/NC(=O)CN(c3ccccc3Br)S(C)(=O)=O)o2)cc1 | -16% | -17% | ? | ? | ? | 11µM*
Cc1ccc(C(=O)/C=C/c2ccc(F)cc2)o1 | ? | 1.5µM* | 3% | 10% | ? | 4%
COCCCNC(=O)Cn1nnc(-c2ccc(NC(=O)c3ccccc3OC)cc2)n1 | 1% | -18% | 14% | 3% | ? | -6%
COc1ccccc1C/C(N)=N/OC(=O)c1cccc([N+](=O)[O-])c1 | -3% | 12% | -3% | 3% | 0% | -7%
O=C(Nc1ccc(CN2CCOCC2)cc1)c1ccc(-c2ccc(Br)cc2)o1 | -15% | ? | -1% | -7% | 18µM* | -60%
COc1ccc(-c2noc(-c3ccc(NC4CCCCC4)c([N+](=O)[O-])c3)n2)cc1OC | / | 5% | / | / | / | /
CCc1ccc(C(=O)Nc2nc3ccccc3[nH]2)cc1 | ? | 0.11µM* | 0.1µM* | ? | ? | /
COc1ccc(N2CCN(CCCn3c(=S)[nH]c4ncccc4c3=O)CC2)cc1 | 3% | 0% | 9% | -1% | ? | ?
Cc1cccc(C(=O)Nc2ccccc2-c2nc(-c3ccccc3)no2)c1 | / | -5% | / | / | / | /
CC(C)(C)NC(=O)CSc1nnc(SCC(=O)NC(C)(C)C)s1 | 4% | -5% | -2% | -1% | 6% | -2%
CC(C)NC(=O)c1cc2nc(-c3ccco3)cc(C(F)(F)F)n2n1 | -3% | 0%[2.3 µM] | 2% | -1% | 7% | -13%
COc1ccc(C(=O)/C=C/C(=O)N(Cc2ccc(F)cc2)C(C(=O)NC2CCCCC2)c2ccncc2)c(O)c1 (stereo not given) | -11% | 4% | 0% | 3% | 18µM* | -19%
SMILES | ELG1 genotox | FLuc modulator | NPC1 promoter act | Rab9 promoter act | ELG1 DNA repair | SMN2 splice enh
C/C(=N\Nc1nc(C)cc(-c2ccccc2)n1)c1ccc(O)cc1 | -3% | 4.3µM* | 13% | -31% | ? | /
COC(=O)c1sc(NC(=S)NC(=O)c2cccc(Br)c2)nc1C | 14% | 13µM* | -4% | 3% | ? | /
CC(=O)Nc1ccc(C2CC(c3ccc(Cl)cc3)=NN2c2ccccc2)cc1 (stereo not given) | 8% | 17µM* | 11% | 17% | ? | /
CN(CC(=O)NC(=O)NC(C)(C)C)CC(=O)Nc1ccccc1Cl | 1% | -2% | -6% | 11% | -14% | -10%
Cc1ccc(N=Nc2c(N)n[nH]c2N)cc1 | ? | 15µM* | ? | 18% | ? | /
Cc1ccccc1NC(=O)C(=Cc1ccc(C(=O)O)cc1)C(=O)Nc1ccccc1C | -20% | -8% | -37% | -52% | 12µM* | -53%
Cn1c(Cl)c(C(=O)Nc2ccc(Cl)cc2)c2ccccc21 | 3% | 6µM* | ? | 16% | 15% | 20%
CC1(C)CNC(=O)c2sc(NC(=O)c3ccccc3)nc2C1 | 16% | ? | ? | ? | ? | 11µM*
CCCCNC(=O)COC(=O)c1c2c(nc3ccccc13)/C(=C/c1cccs1)CC2 | -12% | 7.6µM* | -32% | -30% | ? | 11µM*
CCc1ccc(NC(=O)c2ccccc2Br)cc1 | -13% | 11µM* | 1.4µM* | 2µM* | ? | 13µM*
O=C1c2cc(Cl)ccc2OC2(CCNCC2)C12CC(c1ccc(Cl)cc1)=NO2 (stereo not given) | 3% | -1% | -1% | -4% | 14% | /
CC(NS(=O)(=O)c1cccc(C(=O)O)c1)C12CC3CC(CC(C3)C1)C2 (stereo not given) | 1% | 8% | -1% | -2% | 13% | /
COc1ccc(OC)c(C(C)NC(C)=O)c1 (stereo not given) | 2% | 2% | 1% | 5% | 14% | /
CC(/C=N/NC(=O)c1nnn(-c2nonc2N)c1C(C)C)=C\c1ccco1 | 1%[9.26 µM] | 5.4µM* | -3% | 8% | ? | /
C/C(=N\Nc1nc(-c2ccc(C)cc2)nc2ccccc12)c1ccc([N+](=O)[O-])cc1 | -2% | -3% | 0% | 0% | 5% | -20%
CC(=O)c1ccc(NS(=O)(=O)c2ccc(N/C=C/C(=O)c3ccc(F)cc3)cc2)cc1 | 1% | ? | 5% | 7% | ? | /
COc1ccc(C(=O)OCc2c(F)cccc2Cl)cc1S(=O)(=O)N1CCOCC1 | 3% | / | 0% | -3% | ? | /
COc1ccc(Nc2nc(N)nc(CSCCO)n2)cc1 | ? | ? | 19% | 3% | ? | 13%
O=C(CSc1nncc2ccccc12)Nc1ccccc1 | 0% | 17µM* | -1% | 0% | 5% | /
